Test results reported in PubChem BioAssay AID2711 (National Center for Advancing Translational Sciences (NCATS), 2010).
This is one part of the list. Records with an inconclusive call do not appear. Values without a mark were called inactive. Activity calls are given as the source filed them. Calls follow the shape of the dose curve; as a rule, active = well fitted inhibition curve with a large enough effect; inconclusive = small, poorly fitted or top-dose-only effect; inactive = no such curve, though single readings can be large or run the other way.

Assay: Counterscreen for RECQ1 Inhibitors: ADP Fluorescence Polarization Displacement Assay; also: nearly all actives have a fitted effect of over 45% in size
Details: series mostly up to 228 µM; activity change, negative = inhibition: at the top concentration
Excerpt: In order to gain further insight into the mode of action of the RECQ1 screening hits, we have profiled them in a set of miniaturized fluorescence polarization assays designed to report on compounds which competitively displace either co-substrate (ATP or DNA). The appropriate fluorescently-labeled probe was used: BODIPY Texas Red-labeled ADP was expected to be competed off by ATP-competitive inhibitors, while single-TAMRA labeled forked-duplex or short single-stranded DNA molecules served as probes for DNA-competitive compounds.
Three uL of reaction buffer (25 mM Tris-HCl (pH 8.0), 5 mM NaCl, 2 mM MgCl2, 1mM DTT, 0.01% Tween- 20, and 2.5 ug/ml poly(dI-dC), containing 300 nM RECQ1 and 500 nM BODIPY Texas Red-ADP (Invitrogen) were dispensed into a 1536-well Greiner black assay plate via solenoid-valve based nanoliter dispensers; 500 nM BODIPY Texas Red-ADP without RECQ1 protein served as a fully-displaced control. Compounds (23 nl each in columns 5-48) were transferred via a Kalypsys pintool equipped with a 1536-pin array. The plates were incubated for 15 min at room temperature and were then transferred into a ViewLux high-throughput CCD imager, where the endpoint fluorescence polarization was measured using 525 nm excitation and 598 nm emission protocol.
% is scaled to controls: 0 for no effect and ±100 for the full control effect; potency is read from the fitted curve at half-maximal effect.

| SMILES | activity change, negative = inhibition | Potency |
| --- | --- | --- |
| COc1cc(C2C(C(=O)c3ccc(C)o3)=C(O)C(=O)N2CCc2ccccc2)ccc1O (configuration not stated) | 6.79% |  |
| CC(C)C1N=C2c3ccccc3N=C(SCC(=O)c3ccc(O)c(O)c3)N2C1=O (configuration not stated) | -10.2% [at 91.9 µM] |  |
| O=C(NCc1ccccc1)C1=C[C@@H](C2CCCCC2)C[C@@H](OCc2ccc(CO)cc2)O1 | -3.38% [at 91.9 µM] |  |
| O=C(N/N=C/c1sc(N2CCCCC2)nc1-c1cccs1)c1cccnc1 | 59.1% [at 91.9 µM] |  |
| CC1Cc2ccccc2N1C(=O)CSc1nnc(-c2ccc(S(=O)(=O)N3CCCC3)cc2)n1C (configuration not stated) | 3.82% |  |
| c1ccc(CSc2nnc(-c3ccco3)c(-c3ccco3)n2)cc1 |  | 50.1 µM (active) |
| O=C(NC(Cc1ccccc1)C(=O)N1CCCC1C(=O)O)c1ccccc1 (configuration not stated) | -0.948% |  |
| O=C(NC(Cc1c[nH]c2ccccc12)C(=O)O)/C(=C/c1ccco1)NC(=O)c1ccccc1 (configuration not stated) | 8.72% |  |
| O=C(CCn1nnc2ccccc2c1=O)N[C@@H](Cc1c[nH]c2ccccc12)C(=O)O | 6.93% |  |
| CC(=O)Nc1ccc(Nc2c3ccccc3nc3ccccc23)cc1 | 34.5% [at 91.9 µM] |  |
| O=C(OCC1O[C@@H](OC(=O)c2cc(O)c(O)c(O)c2)[C@@H](OC(=O)c2cc(O)c(O)c(O)c2)[C@@H](OC(=O)c2cc(O)c(O)c(O)c2)[C@@H]1OC(=O)c1cc(O)c(O)c(O)c1)c1cc(O)c(O)c(O)c1 (some centres not stated) | -12.5% [at 91.9 µM] |  |
| O=C(O)CCn1c(SCc2cc(=O)n3ccccc3n2)nc2ccsc2c1=O | 0.643% |  |
